Screening results deposited in PubChem by several laboratories.
BoNT-A LC inh2: BoNT/A light chain protease inhibitors, primary screen, biochemical, flow cytometry, MLPCN library | Botulinum neurotoxin type A light chain protease (Clostridium botulinum A str. ATCC 3502) | inhibition, % at 10 µM | 360,000 tested, 0.17% active | multiplex microsphere protease substrate cleavage | AID 588499, 2011; also: plate controls were buffer without enzyme for full effect and enzyme alone for no effect
MazF activator: activators of E. coli MazEF toxin-antitoxin RNase, primary screen, biochemical, fluorescence, uHTS; FAM/BHQ RNA-DNA oligo cleavage fluorescence, 5 h; 350,000 tested, 0.32% active; Endoribonuclease toxin MazF (Escherichia coli (strain K12)), P0AE70; activation, % at 20 µM; in the data active = activation above about 50%
Target sequence (P0AE70 whole entry, looked up): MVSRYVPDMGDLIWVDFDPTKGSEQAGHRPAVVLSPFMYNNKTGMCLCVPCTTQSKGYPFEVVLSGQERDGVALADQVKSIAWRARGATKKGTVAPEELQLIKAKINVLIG
Anthrax LF inh2: Bacillus anthracis LF protease inhibitors, primary screen, biochemical, multiplex microsphere, MLPCN library; multiplex microsphere protease cleavage assay; Lethal factor (Bacillus anthracis), P15917; 360,000 tested, 0.12% active; inhibition, % at 10 µM; also: plate controls were buffer without enzyme for full effect and enzyme alone for no effect
Bead autofluor: flagged as autofluorescent in microsphere protease counterscreen | compound autofluorescence counterscreen, microsphere flow cytometry; stronger effect = higher value | fluorescence intensity (concentration not given with the values) | 360,000 tested, 3.1% active; in the data active = fluorescence intensity above about 16000; inconclusive = no clear call, values can overlap the other calls
BoNT F protease: BoNT/F light chain protease inhibitors, primary screen, biochemical, flow cytometry, MLPCN library; Botulinum neurotoxin type F light chain protease (Clostridium botulinum); Multiplex microsphere protease cleavage assay; inhibition, % at 10 µM; 360,000 tested, 0.22% active; AID 588497, 2011; in the data active = inhibition above about 35%, passing the limit was not always enough; inconclusive = no clear call, values can overlap the other calls; also: plate controls were buffer without enzyme for full effect and enzyme alone for no effect
* hit, by the source's call; ? = inconclusive; · = no result given. Rows were chosen to be rich in hits. Some 3.7% of all compounds tested hit in one or more screens of this group. Rule as the data show it, unless noted: active = inhibition above about 30%; inconclusive = no clear call, values can overlap the other calls; inactive = below that.

SMILES	BoNT-A LC inh2	MazF activator	Anthrax LF inh2	Bead autofluor	BoNT F protease
CCC(=O)NC(=S)NNC(=O)c1ccc([N+](=O)[O-])cc1	0.3	7.6	-3.7	20381*	0.4
CC1(C)CC(CC(=O)O)(c2ccc(F)cc2)CCO1 (centres undefined)	-0.3	4.4	-0.9	6163	-5.9
CCOC(=O)c1ccc(-c2ccc(/C=N/NC(=O)c3cncc(Br)c3)o2)cc1	0.7	-48.1	16.9	3685	?
CC(C)c1ccc(/C=C2\CC/C(=C\C=N\N(C)C)C2=O)cc1	0.0	-8.9	-10.0	8046	0.4
CCCC/C(O)=C1\C(=O)CC(C)(C)CC1=Nc1ccccc1OC	-0.3	-3.7	-1.4	20312*	-1.0
Cc1cc(C)c(C(=O)c2ccccc2C(=O)O)c(C)c1	-0.1	·	-7.4	6185	-1.1
COc1ccc(/C=N/Nc2c(Cl)cc(Cl)cc2Cl)cc1CN1CCOCC1	0.1	4.8	-3.0	2034	-0.2
C=CCN(c1ccc(C(=O)NCCc2ccccc2)cc1)S(C)(=O)=O	1.4	1.5	1.2	16236*	-0.2
CCn1nc(C)c(C(=O)Nc2cc(Oc3ccc(Cl)cc3)cc([N+](=O)[O-])c2)c1C	3.3	-2.0	-0.5	19896*	1.6
C[C@@H]1CN([C@@H](C)CO)C(=O)CCCn2nncc2CO[C@@H]1CN(C)S(=O)(=O)c1ccccc1C#N	0.4	-5.1	-3.7	3608	-0.8
CC(=O)Nc1ccc(NC(=O)C(C)OC(=O)c2cccs2)cc1 (centres undefined)	-1.1	3.0	0.4	3817	-3.6
Cc1cc2n(n1)SC(Nc1ccc(F)cc1)N2 (centres undefined)	·	-6.8	·	·	·
Cc1nc2n(n1)CC(O)CS2 (centres undefined)	-2.9	0.4	-0.7	23205*	-5.6
O=C(NCc1ccccc1)c1cc(C2COCCN2C(=O)C2CC2)on1 (centres undefined)	-0.4	·	-3.1	3111	-4.5
CCC(=O)Nc1ccc(C(=O)Nc2cccnc2)cc1	-0.5	0.8	-1.8	10513	-7.3
NC(=S)Nc1ccc(Cl)c(Cl)c1	-1.2	10.7	52.2*	4462	?
CCc1ccc2nc(NC(=O)CN3C(=O)NC4(CCCC4)C3=O)sc2c1	-0.1	3.8	-2.0	2898	-1.2
COc1cc(CN2CCN(CC#Cc3ccccc3)CC2CCO)cc(OC)c1 (centres undefined)	·	-7.2	·	·	·
O=C(CN1CCCCCC1)NCc1ccccc1	-0.7	0.5	4.7	4374	-1.6
CN1COc2ccc3ccccc3c2C1	-0.5	2.1	-4.1	1970	-5.3
CCOc1nc(NCCc2ccc(OC)c(OC)c2)nc(N2CCN(c3ccc(OC)cc3)CC2)n1	-0.8	9.7	-1.8	23445*	-0.6
CCOc1cc(N2CCOCC2)c(OCC)cc1NC(=O)COC(=O)c1cc2ccccc2cc1O	-0.3	2.3	0.1	2443	-1.6
Cc1[nH]c2ccccc2c1C(=O)/C=C/c1ccccc1Cl	-0.9	50.7*	-1.1	2218	-1.2
COc1cc(OC)c(OC)cc1CNCCNC(=O)c1nonc1N	-1.5	-3.7	0.6	24547*	-2.7
Cc1nn(C)c(C(=O)N2CCc3ccccc32)c1Cl	?	-0.1	-0.6	21851*	-0.3
SMILES	BoNT-A LC inh2	MazF activator	Anthrax LF inh2	Bead autofluor	BoNT F protease
CC[C@@H]1Cc2[nH][nH]c(=O)c2[C@@H](c2ccc(Cl)cc2)O1	0.1	·	-0.2	5722	-5.2
CCOC(=O)N1CCN(C(=O)c2ccccc2NC(=O)c2ccc(OC)cc2)CC1	-1.8	-0.4	-4.1	23728*	-4.5
Cc1ccc(CNC(=O)CCC(=O)Nc2nnc(C)s2)cc1	0.5	3.2	1.9	6036	-1.6
CCCOc1cc2c(C#N)c(N3CCCC3)nc(N)c2c(N)n1	0.5	63.2*	-4.3	2902	-7.9
CCN1CCN(C(c2cccs2)C(C)NC(=O)CC(C)C)CC1 (centres undefined)	0.5	0.1	-2.5	9515	8.7
CC(NC(=O)CSc1nc2c(c(C(F)(F)F)n1)CCc1ccccc1-2)c1ccccc1 (centres undefined)	0.0	-2.4	-0.6	3151	3.1
Cc1cc(NC(=O)/C(C#N)=C/c2ccc(-c3ccc(SC(F)F)cc3)o2)n(-c2ccccc2)n1	0.5	405.2*	-0.3	2727	-0.6
N#C/C(=C/C=C/c1ccccc1)C(=O)Nc1ccccc1	?	-3.1	-1.1	18225*	-9.6
CCn1c(=O)n(CC)c2cc(S(=O)(=O)Nc3ccccc3C)c(C)cc21	?	-4.7	-5.9	23798*	-0.2
COc1ccc(C(CNC(=O)c2cc3ccccc3cc2OC)N2CCCC2)cc1 (centres undefined)	?	-2.7	0.6	27989*	0.5
Cc1ccc(CN2CCN(/N=C/c3ccc(O)c(O)c3)CC2)cc1	0.8	-0.4	16.9	3261	-1.0
COc1ccc(Cl)cc1C(=O)NCCN1CCOCC1	·	-2.2	·	·	·
COC(=O)c1[nH]c2cccc(OC)c2c1NC(=O)CN(C)CC1OCCO1	-1.3	-5.3	-11.6	16319*	-2.0
COc1ccccc1-c1nnc(Sc2nc([N+](=O)[O-])nn2C)o1	-0.4	-3.5	-3.1	16481*	0.2
O=C(Nc1ccc(F)cc1)c1cccnc1N1CCCCC1	-4.0	-2.0	1.3	21821*	-5.2
CN(Cc1ccccc1)Cc1cc(=O)oc2ccc3ccccc3c12	0.5	·	-10.9	6128	3.7
Cc1ccc(NC(=O)Cn2cc(C=O)c3ccccc32)cc1C	0.3	-6.7	-7.3	3460	12.9
OCCN(Cc1ccccc1)Cc1cccc(C(F)(F)F)c1	0.5	0.8	-2.5	23013*	0.7
CCOC(=S)N/C(=N\S(=O)(=O)c1ccccc1)c1ccccc1	0.5	0.9	-0.2	3245	0.7
